Structures can show the parent of a compound that is named as a salt.

Data on 10 compounds can be found in the supplement of paper PMC12024424.

This assay relates to Staphylococcus aureus Sa2 (MRSA, cystic fibrosis isolate). The assay can be described thus: growth reduction vs untreated control (viable cell count); higher = stronger antibacterial activity; extreme values may be limits of the assay. The note with it: 0.1 mM; 24 h. As for the experimental part: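 Single-dose screen of the MedChem Express Drug Repurposing Library (0.1 mM, 1% DMSO) against planktonic MRSA S. aureus Sa2 (CF isolate) in TSB in 96-well plates, 37 °C aerobic, 24 h. Assays were run in triplicate and repeated twice.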
`CCCCCOc1ccccc1/C(=C\SC)n1ccnc1` [Neticonazole (hydrochloride)]: the growth reduction came out at 100%. Turning to `CC(C)N(CCCCOCC(=O)NS(C)(=O)=O)c1cnc(-c2ccccc2)c(-c2ccccc2)n1` [Selexipag], the growth reduction amounted to 100%. For `C#C[C@]1(O)CC[C@H]2[C@@H]3CCC4=CCCC[C@@H]4[C@H]3C(=C)C[C@@]21CC` [Desogestrel] the value was 100%; for `COc1cc2c(cc1Cc1cccc(Cl)c1F)c(=O)c(C(=O)O)cn2[C@H](CO)C(C)C` [Elvitegravir], 100%; for `C=C1C[C@H]2[C@@H]3CCC4=CC(=O)CC[C@@H]4[C@H]3CC[C@]2(C)[C@@]1(OC(C)=O)C(C)=O` [Nestoron], 98%. In the case of `CC1(S(=O)(=O)O)CC(=O)c2ccccc2C1=O` (stereo not given) [Menadione bisulfite (sodium)] it was 100%; in that of `COc1cccc(-c2ccc(NC(=O)C3=C(C(=O)O)CCC3)c(F)c2)c1` [Vidofludimus], 99%.

For the compound `CCCCc1oc2ccc(NS(C)(=O)=O)cc2c1C(=O)c1ccc(OCCCN(CCCC)CCCC)cc1` [Dronedarone], the growth reduction amounted to 100%.

In turn, `O=C(Nc1ccc([N+](=O)[O-])cc1Cl)c1cc(Cl)ccc1O` [Niclosamide] displayed a growth reduction of 100%. For `CNCCC(Oc1ccc(C(F)(F)F)cc1)c1ccccc1` (stereo not given) [Fluoxetine (hydrochloride)] the value was 100%.
